Data on nine molecules can be found in PubChem BioAssay (Tox21).

Assay [1] in a line: qHTS assay to identify small molecule antagonists of the peroxisome proliferator-activated receptor delta (PPARd) signaling pathway - cell viability counter screen (AID 743213; active = well fitted curve in the direction sought with a large enough effect in the repeat runs; an effect the other way counts as inactive or inconclusive; note: nearly all actives have a fitted effect of over 50% in size; note: potency is the fitted concentration of half-maximal effect). In outline:
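CellTiter-Glo was added to PPARd-bla HEK293H wells following 17 h compound treatment in the presence of 300 nM L165041. Luminescence was recorded after 30 min at room temperature.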

The nature of assay [2]: qHTS assay to identify small molecule agonists of the farnesoid-X-receptor (FXR) signaling pathway - cell viability counter screen (AID 743218; active = well fitted curve in the direction sought with a large enough effect in the repeat runs; an effect the other way counts as inactive or inconclusive; note: nearly all actives have a fitted effect of over 45% in size; note: potency is the fitted concentration of half-maximal effect). In outline:
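Quantitative HTS counter screen measuring ATP-based viability via CellTiter-Glo luminescence in HEK 293T cells carrying a UAS-driven beta-lactamase reporter, after 16 h compound exposure at 37 C.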

Assay [3] in a line: qHTS assay to identify small molecule antagonists of the farnesoid-X-receptor (FXR) signaling pathway - cell viability counter screen (AID 743221; active = well fitted cell-killing curve with a large enough effect in the repeat runs, not every such curve was filed as active; note: nearly all actives have a fitted effect of over 50% in size; note: potency is the fitted concentration of half-maximal effect). In outline: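 After a 5 h settling period, FXR-bla HEK 293T cells receive compound and chenodeoxycholic acid (50 uM final) and incubate 16 h at 37 C; CellTiter-Glo luminescence, read after 30 min at room temperature, reports cell viability.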

Assay [4] is described as follows: qHTS assay to identify small molecule agonists of the NFkB signaling pathway - cell viability counter screen (AID 1159515). Note: nearly all actives have a fitted effect of over 55% in size. Note: potency is the fitted concentration of half-maximal effect. The method, boiled down: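 Tox21 library compounds were tested for cytotoxicity against NFkB-bla ME-180 cells during a 5 hr exposure at 37 C. CellTiter-Glo luminescence served as the viability read-out.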
Assay [5] in a line: qHTS assay to identify small molecule agonists of the endoplasmic reticulum stress response signaling pathway - cell viability counter screen (AID 1159517). Note: nearly all actives have a fitted effect of over 50% in size. Note: potency is the fitted concentration of half-maximal effect. In outline: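 In parallel with the ESRE reporter read, cytotoxicity was scored by CellTiter-Glo luminescence (30 min, room temperature) on HeLa ESRE-bla cells dosed for 5 hr.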
Assay [6] is described as follows: qHTS assay to identify small molecule antagonists of the retinoid-related orphan receptor gamma (ROR-gamma) signaling pathway - cell viability counter screen (AID 1159520; active = well fitted curve in the direction sought with a large enough effect in the repeat runs; an effect the other way counts as inactive or inconclusive; note: nearly all actives have a fitted effect of over 50% in size; note: potency is the fitted concentration of half-maximal effect). In outline:
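Tet-on ROR gamma CHO cells were given compounds for 2 hr, then doxycycline hyclate at 1 uM final, and incubated 16 hr at 37 C. Viability was measured as ATP content by CellTiter-Glo luminescence.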

Assay [7] in a line: qHTS assay to identify small molecule agonists of the AP-1 signaling pathway - cell viability counter screen (AID 1159525). Note: nearly all actives have a fitted effect of over 55% in size. The method, boiled down: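 Same-well cytotoxicity counter screen of the Tox21 10K library in ME-180 cells. The readout is ATP-dependent luminescence after 5 h compound treatment. Data are normalised to DMSO and tetra n-octyl ammonium bromide controls.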

The target in assay [8] is Peroxisome proliferator-activated receptor delta (Homo sapiens) (UniProt Q03181). Kind of assay: qHTS assay to identify small molecule agonists of the peroxisome proliferator-activated receptor delta (PPARd) signaling pathway (AID 743212). In outline:
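Tox21 library screened in GeneBLAzer PPARd UAS-bla HEK293H cells. After compound treatment at 37 C, a FRET-based beta-lactamase substrate was applied for 2 h and fluorescence recorded.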

Assay [9] can be described thus: qHTS assay to identify small molecule agonists of the vitamin D receptor (VDR) signaling pathway - cell viability counter screen (AID 743224; active = well fitted curve in the direction sought with a large enough effect in the repeat runs; an effect the other way counts as inactive or inconclusive; note: nearly all actives have a fitted effect of over 50% in size; note: potency is the fitted concentration of half-maximal effect). The method, boiled down: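 CellTiter-Glo viability readout on VDR-bla cells, measured after 16 h of compound treatment at 37C in the same wells.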
Assay [10] in a line: qHTS assay to identify small molecule antagonists of the vitamin D receptor (VDR) signaling pathway - cell viability counter screen (AID 743225; active = well fitted curve in the direction sought with a large enough effect in the repeat runs; an effect the other way counts as inactive or inconclusive; note: nearly all actives have a fitted effect of over 50% in size). In outline: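 Parallel cytotoxicity test: VDR-UAS-bla HEK 293T, 3 nM (final) 1-alpha,25-dihydroxyvitamin D3 with test compound, 16 h, 37C. Endpoint is CellTiter-Glo luminescence in the same wells.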
The nature of assay [11]: qHTS assay to identify small molecule agonists of the AP-1 signaling pathway (AID 1159526).
In assay [12] the target is Peroxisome proliferator-activated receptor delta (Homo sapiens) (UniProt Q03181). Kind of assay: qHTS assay to identify small molecule antagonists of the peroxisome proliferator-activated receptor delta (PPARd) signaling pathway (AID 743215; active = well fitted inhibition curve with a large enough effect in the signal ratio in the repeat runs, not every such curve was filed as active; the % refers to the signal ratio;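 note: cells stimulated with agonist L165041 at 300 nM final during compound exposure; series mostly up to about 62 µM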). In outline: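 Here, a reporter line (HEK293H, beta-lactamase under a UAS) measures PPARd signaling. Compounds are tested against agonist L165041 at 300 nM final concentration over 17 h at 37 C, with fluorescence read after substrate.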
Sequence of Peroxisome proliferator-activated receptor delta (Homo sapiens) (Q03181 whole entry, looked up): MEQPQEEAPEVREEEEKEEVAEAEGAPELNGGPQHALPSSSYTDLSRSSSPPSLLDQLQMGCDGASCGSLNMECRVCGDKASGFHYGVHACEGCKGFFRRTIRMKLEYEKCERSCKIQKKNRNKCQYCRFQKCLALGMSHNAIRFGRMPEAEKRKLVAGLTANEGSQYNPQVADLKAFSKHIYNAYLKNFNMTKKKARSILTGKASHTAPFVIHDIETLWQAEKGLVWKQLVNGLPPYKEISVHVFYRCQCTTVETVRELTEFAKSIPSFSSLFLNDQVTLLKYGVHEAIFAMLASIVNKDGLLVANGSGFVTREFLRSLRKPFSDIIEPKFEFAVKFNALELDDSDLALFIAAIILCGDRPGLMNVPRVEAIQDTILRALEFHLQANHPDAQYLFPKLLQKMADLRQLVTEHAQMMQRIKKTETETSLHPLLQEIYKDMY

The target in assay [13] is Vitamin D3 receptor (Homo sapiens) (UniProt P11473). The experiment in a line: qHTS assay to identify small molecule antagonists of the vitamin D receptor (VDR) signaling pathway (AID 743223; active = well fitted inhibition curve with a large enough effect in the signal ratio in the repeat runs, not every such curve was filed as active; the % refers to the signal ratio). In outline:
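Reporter line VDR-bla; stimulus 1alpha,25-(OH)2 vitamin D3, 3 nM final; compound co-addition, 16 h 37C/5% CO2; LiveBLAzer B/G substrate 2 h RT; fluorescence intensity.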

The target of assay [14] is Nuclear receptor ROR-gamma (Homo sapiens) (UniProt P51449). Kind of assay: qHTS assay to identify small molecule antagonists of the retinoid-related orphan receptor gamma (ROR-gamma) signaling pathway (AID 1159521; active = well fitted curve in the direction sought with a large enough effect in the repeat runs; an effect the other way counts as inactive or inconclusive; note: nearly all actives have a fitted effect of over 50% in size; note: potency is the fitted concentration of half-maximal effect). In outline:
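Decreased RORE-driven luciferase luminescence indicates antagonism. Tet-on RORγ CHO cells received compound, then 1 uM final doxycycline 2 h later; signal read after 16 h incubation.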

The target of assay [15] is Retinoic acid receptor RXR-alpha (Homo sapiens) (UniProt P19793). Kind of assay: qHTS assay to identify small molecule agonists of the RXR signaling pathway (AID 1159527). Note: nearly all actives have a fitted effect of over 35% in size. The method, boiled down:
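16 hr incubation of compound-treated RXR-alpha-UAS-bla HEK 293T cells (2% charcoal-stripped FBS, 37 C) preceded a 2 hr room-temperature LiveBLAzer FRET substrate step and blue/green fluorescence measurement.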

In assay [16] the target is Bile acid receptor (Homo sapiens) (UniProt Q96RI1). Kind of assay: qHTS assay to identify small molecule agonists of the farnesoid-X-receptor (FXR) signaling pathway (AID 743220; active = well fitted activation curve with a large enough effect in the signal ratio in the repeat runs, not every such curve was filed as active; the % refers to the signal ratio). The method, boiled down:
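FXR-UAS-bla HEK 293T cells carrying a UAS-driven beta-lactamase reporter were plated for 5 h at 37C/5% CO2, then exposed to DMSO-dissolved Tox21 10K compounds for 16 h at 37C. A LiveBLAzer B/G FRET substrate was loaded for 2 h at room temperature before fluorescence reading.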

Assay [17] deals with Vitamin D3 receptor (Homo sapiens) (UniProt P11473). The experiment in a line: qHTS assay to identify small molecule agonists of the vitamin D receptor (VDR) signaling pathway (AID 743222). In outline: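 Tox21 cell reporter format: VDR-bla line, 16 h compound exposure in 5% CO2 at 37C, then fluorescence intensity after 2 h with LiveBLAzer B/G FRET substrate.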
Sequence of Vitamin D3 receptor (Homo sapiens) (P11473 whole entry, looked up): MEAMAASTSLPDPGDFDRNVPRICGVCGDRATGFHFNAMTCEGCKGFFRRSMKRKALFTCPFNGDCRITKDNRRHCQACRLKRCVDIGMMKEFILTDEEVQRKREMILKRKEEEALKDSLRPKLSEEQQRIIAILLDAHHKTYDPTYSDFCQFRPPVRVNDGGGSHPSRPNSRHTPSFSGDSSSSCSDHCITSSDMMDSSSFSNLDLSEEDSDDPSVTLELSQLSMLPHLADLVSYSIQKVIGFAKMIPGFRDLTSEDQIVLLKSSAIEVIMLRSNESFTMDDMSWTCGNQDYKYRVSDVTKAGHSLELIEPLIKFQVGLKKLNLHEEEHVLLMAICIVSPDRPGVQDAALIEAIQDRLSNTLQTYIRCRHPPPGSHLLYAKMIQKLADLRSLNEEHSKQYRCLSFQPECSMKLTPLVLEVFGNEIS
Assay [18] can be described thus: qHTS assay to identify small molecule agonists of the RXR signaling pathway - cell viability counter screen (AID 1159529; active = well fitted curve in the direction sought with a large enough effect in the repeat runs; an effect the other way counts as inactive or inconclusive; note: nearly all actives have a fitted effect of over 50% in size; note: potency is the fitted concentration of half-maximal effect). The method, boiled down:
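In this parallel viability measure, GeneBLAzer RXR-alpha HEK 293T cells (2% charcoal-stripped FBS) were given a 5 hr preincubation, treated with compounds 16 hr at 37 C, and read by CellTiter-Glo luminescence.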

Records with an inconclusive call do not appear. The source made the active and inactive calls. Unless noted, calls come from the whole dose curve.

Sequence of Retinoic acid receptor RXR-alpha (Homo sapiens) (P19793 whole entry, looked up): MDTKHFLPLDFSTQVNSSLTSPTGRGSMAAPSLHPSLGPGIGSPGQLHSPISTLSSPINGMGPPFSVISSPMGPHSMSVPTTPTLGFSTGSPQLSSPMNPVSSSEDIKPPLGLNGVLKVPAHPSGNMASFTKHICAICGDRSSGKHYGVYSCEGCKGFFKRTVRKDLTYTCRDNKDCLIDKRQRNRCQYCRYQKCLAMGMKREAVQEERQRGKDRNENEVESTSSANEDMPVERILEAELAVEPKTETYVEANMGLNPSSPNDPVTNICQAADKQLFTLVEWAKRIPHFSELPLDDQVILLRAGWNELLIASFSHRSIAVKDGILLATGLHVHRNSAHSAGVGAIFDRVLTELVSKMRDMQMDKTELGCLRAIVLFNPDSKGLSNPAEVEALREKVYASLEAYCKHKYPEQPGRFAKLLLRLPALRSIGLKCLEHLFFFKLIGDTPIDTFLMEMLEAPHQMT
Sequence of Bile acid receptor (Homo sapiens) (Q96RI1 whole entry, looked up): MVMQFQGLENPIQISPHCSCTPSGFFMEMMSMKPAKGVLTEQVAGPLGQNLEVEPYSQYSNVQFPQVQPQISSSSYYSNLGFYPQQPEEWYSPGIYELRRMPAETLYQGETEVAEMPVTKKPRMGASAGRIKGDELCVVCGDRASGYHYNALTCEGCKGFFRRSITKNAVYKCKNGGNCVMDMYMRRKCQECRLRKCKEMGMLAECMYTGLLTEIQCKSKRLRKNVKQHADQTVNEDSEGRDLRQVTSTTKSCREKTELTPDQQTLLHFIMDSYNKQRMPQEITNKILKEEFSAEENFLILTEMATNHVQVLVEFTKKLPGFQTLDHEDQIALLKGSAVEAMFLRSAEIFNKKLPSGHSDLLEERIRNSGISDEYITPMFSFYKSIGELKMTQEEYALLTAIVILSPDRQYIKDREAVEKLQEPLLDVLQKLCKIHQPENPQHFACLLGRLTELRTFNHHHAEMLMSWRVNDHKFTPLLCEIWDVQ

In the case of `CCN(CC)CCCC(C)Nc1c2ccc(Cl)cc2nc2ccc(OC)cc12` (configuration not stated), the values for the Potency in assay [1], in [2] and in assay [3] were 29.8 µM (active), 13.3 µM (active) and 26.6 µM (active), respectively. The Potency result in [4], in assay [5], in assay [6] and in assay [7] was “inactive” each time.
Take `CC(C)n1nc(-c2cc3cc(O)ccc3[nH]2)c2c(N)ncnc21`: the Potency result in assay [8], in [3], in assay [10], in assay [4] and in assay [11] was “inactive” each time. Besides, the Potency in assay [9] is 15 µM (active); in assay [5] it was 9.52 µM (active); in assay [6] it was 2.98 µM (active).
As for `NNc1nc(-c2ccccc2)cs1`, the Potency result in assay [12], in assay [13], in assay [4], in assay [5], in [14] and in [7] was “inactive” in each case. Moreover, in [15], the Potency entry was “inactive”. In addition, in assay [2], the Potency was 2.52 µM (active).
For `OCCCCCCCCCCCCBr`, the Potency result in [8], in [1], in assay [2], in [16], in [3] and in [17] was “inactive” in each case. For the same molecule, the Potency entry in assay [13], in assay [9], in assay [10], in assay [4], in [5] and in assay [7] was “inactive” in each case. Moreover, in assay [11], the Potency entry was “inactive”. The Potency in assay [14] is 62.1 µM (active).
Turning to `CN(C)[C@@H]1C(=O)C(C(N)=O)=C(O)[C@@]2(O)C(=O)C3=C(O)c4c(O)cccc4C[C@H]3C[C@@H]12`, the Potency entry in [1], in assay [2], in [3], in [9], in [10] and in assay [4] was “inactive” each time. Further, the Potency entry in assay [5], in [7], in assay [11], in assay [15] and in assay [18] was “inactive” in each case. Besides, the Potency in assay [14] was 13.3 µM (active).
Consider `Oc1ccc(N=Nc2ccccc2)cc1`, for which the Potency result in assay [8], in assay [12], in assay [2], in assay [3], in [4] and in assay [5] was “inactive” in each case. For the same molecule, the Potency entry in assay [14], in [7] and in assay [18] was “inactive” each time.
On to `Cc1onc(-c2c(Cl)cccc2Cl)c1C(=O)N[C@@H]1C(=O)N2[C@@H]1SC(C)(C)[C@@H]2C(=O)O`, for which the Potency result in [1], in assay [2], in [3], in [17], in assay [9] and in assay [10] was “inactive” in each case. Further, the Potency result in [4], in [5], in assay [6] and in assay [7] was “inactive” throughout.
On to `Cc1cccc(N(C)C(=S)Oc2ccc3c(c2)C2CCC3C2)c1` (configuration not stated), for which the Potency result in assay [8], in assay [12], in [3], in [9], in assay [10] and in assay [4] was “inactive” each time. The Potency result in [5], in assay [6] and in assay [7] was “inactive” in each case.
As for `O=C1Cc2cc(CCN3CCN(c4nsc5ccccc45)CC3)c(Cl)cc2N1`, the Potency was 26.6 µM (active) in assay [1], 23.9 µM (active) in assay [4] and 23.9 µM (active) in [18]. The Potency entry in assay [5] and in assay [6] was “inactive” in each case.
